Molecules are shown by their SMILES. The source made the active and inactive calls.

Experiment [1] is described as follows: small molecules captured by biotinylated probe aFSTL3 – biochemical, small-molecule microarray, fluorescence 635/667, stem cell growth factor project, primary screen (AID 1064).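 Note: measures binding of the biotinylated anti-FSTL3 antibody to printed compounds.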 The settings on record: higher = more signal.
Experiment [2] is described as follows: binders from COS7 lysate, DM2A8 probe, primary screen, torsin A project, cell lysate, small-molecule microarray, fluorescence 635/667 (AID 1065). The settings on record: higher = more signal, COS7 lysate expressing mutant human TOR1A.
Experiment [3] in a line: small molecules captured by biotinylated probe aFGF2 – biochemical, small-molecule microarray, fluorescence 635/667, stem cell growth factor project, primary screen (AID 1067).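 Note: measures binding of biotinylated aFGF2 protein to printed compounds on slides; z-score merges feature fluorescence and signal-to-noise across triplicate slides.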 The settings on record: higher = more signal.
The nature of experiment [4]: small molecules captured by biotinylated probe aFGF10 – biochemical, small-molecule microarray, fluorescence 635/667, stem cell growth factor project, primary screen (AID 1071).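 Note: score merges 667 nm spot intensity and signal to noise from triplicate slides.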 The settings on record: higher = more signal.
Experiment [5] addresses Neurogenic locus notch homolog protein 2 (Homo sapiens) (UniProt Q04721). The experiment in a line: small molecules binding Notch2 protein – biochemical, small-molecule microarray, 635 nm fluorescence, stem cell growth factors, primary screen (AID 1073). The settings on record: higher = more signal.
Experiment [6] deals with Pro-neuregulin-1, membrane-bound isoform (Homo sapiens) (UniProt Q02297). Nature of the experiment: small molecules binding neuregulin-1 protein – biochemical, small-molecule microarray, fluorescence 635/667, psychiatric disease protein project, primary screen (AID 1075).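 Note: score combines 667 nm spot fluorescence with signal to noise.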 The settings on record: NRG1 binding, 635 nm fluorescence, higher = more signal.
For experiment [7], the system named is Neuregulin-1 EGF-like domain. Nature of the experiment: small molecules binding NRG1 EGF domain – biochemical, small-molecule microarray, 635 nm fluorescence, primary screen (AID 1081).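 Note: binding of the protein to compounds printed on small-molecule microarray slides.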 The settings on record: higher = more signal.
Experiment [8] in a line: FRG1 expression reporter modulators in myotubes – cell-based, C2C12 myotubes, firefly/Renilla luciferase, luminescence, FRG1 inhibition for FSHD, primary screen (AID 1084). The settings on record: FRG1 promoter luciferase, higher = more signal, called active from +8 up or from −8 down.
A short description of experiment [9]: small molecules captured by biotinylated probe aFST – biochemical, small-molecule microarray, fluorescence 635/667, stem cell growth factor project, primary screen (AID 1086).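 Note: score merges 667 nm fluorescence with signal-to-noise of each printed compound spot.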 The settings on record: higher = more signal.
The nature of experiment [10]: binders of probe aHhip on microarray, primary screen, stem cell growth factor project, biochemical, small-molecule microarray, fluorescence 635/667 (AID 1087).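 Note: score merges spot fluorescence at 667nm with spot signal to noise ratio.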 The settings on record: higher = more signal.
Experiment [11] deals with PRMT1 (protein arginine N-methyltransferase 1). Nature of the experiment: small molecules binding arginine methyltransferase PRMT1 – biochemical, small-molecule microarray, 635 nm fluorescence, primary screen (AID 1088).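 Note: binding of Prmt1 protein to compounds spotted on small-molecule microarray slides.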 The settings on record: higher = more signal.
The nature of experiment [12]: growth effects on S. cerevisiae YJM789 – YJM789 clinical isolate, OD600, 24 h, basal, primary screen (AID 1089).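 Note: growth of clinical yeast isolate S. cerevisiae YJM 789 seeded 1000 cells per well; test concentration not given here.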 The settings on record: higher = more signal, called active from +8 up or from −8 down.
Experiment [13] is described as follows: S. pombe growth modifiers, basal conditions – strain 972, OD600, 24 h, no modulator, primary screen (AID 1090).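 Note: basal condition with compound alone and no growth modifier present; test concentration not given here.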 The settings on record: S. pombe 972 growth, higher = more signal, called active from +8 up or from −8 down.
Experiment [14] in a line: budding yeast growth modifiers under rapamycin – strain BY4716, OD600, 96 h, primary screen (AID 1091). Note: test concentration not given here. The settings on record: S. cerevisiae BY4716 + rapamycin, higher = more signal, called active from +8 up or from −8 down.
Experiment [15] deals with Torsin-1A-interacting protein 2 (Homo sapiens) (UniProt Q8NFQ8). The experiment in a line: small molecules binding lysate-expressed LULL1 – cell lysate, human LULL1 lysate, 635/667 nm fluorescence, primary screen (AID 1092).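 Note: score merges per-feature 667 nm fluorescence with signal-to-noise.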 The settings on record: small-molecule microarray, hLULL1 lysate binding, 635 nm fluorescence; higher = more signal.
A short description of experiment [16]: optical density change of DRC41 E. coli – strain DRC41, OD650, 24 h, E. coli filamentation project, primary screen (AID 1093).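 Note: MC1000 strain lacking acrAB efflux and sulA so SOS filamentation is blocked; test concentration not given here.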 The settings on record: E. coli DRC41 growth, higher = more signal, called active from +8 up or from −8 down.
Experiment [17] is described as follows: probe aLefty2 binding to arrayed compounds – biochemical, biotinylated probe, 635/667 nm fluorescence, primary screen (AID 1094).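 Note: score merges spot fluorescence near 667 nm with spot signal-to-noise ratio.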 The settings on record: small-molecule microarray, higher = more signal.
For experiment [18], the system named is Noggin (protein binding on small-molecule microarray). Nature of the experiment: small molecules binding Noggin protein – biochemical, 635/667 nm fluorescence, primary screen (AID 1095).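 Note: score merges 667 nm feature fluorescence with signal to noise over triplicate slides.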 The settings on record: 635 nm fluorescence, higher = more signal.
Experiment [19] concerns the target Neurogenic locus notch homolog protein 3 (Homo sapiens) (UniProt Q9UM47). The experiment in a line: small molecules binding NOTCH3 protein – biochemical, 635/667 nm fluorescence, primary screen (AID 1096). The settings on record: small-molecule microarray, 635 nm fluorescence, higher = more signal.
Experiment [20] in a line: probe aEGFR binding to arrayed compounds – biochemical, biotinylated probe, 635/667 nm fluorescence, primary screen (AID 1097).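 Note: probe is a biotinylated anti-EGFR antibody binding compounds printed on slides; score combines fluorescence near 667 nm and signal to noise of each spot.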 The settings on record: small-molecule microarray, higher = more signal.

Neurogenic locus notch homolog protein 2 (Homo sapiens), sequence (Q04721 whole entry, looked up, canonical isoform): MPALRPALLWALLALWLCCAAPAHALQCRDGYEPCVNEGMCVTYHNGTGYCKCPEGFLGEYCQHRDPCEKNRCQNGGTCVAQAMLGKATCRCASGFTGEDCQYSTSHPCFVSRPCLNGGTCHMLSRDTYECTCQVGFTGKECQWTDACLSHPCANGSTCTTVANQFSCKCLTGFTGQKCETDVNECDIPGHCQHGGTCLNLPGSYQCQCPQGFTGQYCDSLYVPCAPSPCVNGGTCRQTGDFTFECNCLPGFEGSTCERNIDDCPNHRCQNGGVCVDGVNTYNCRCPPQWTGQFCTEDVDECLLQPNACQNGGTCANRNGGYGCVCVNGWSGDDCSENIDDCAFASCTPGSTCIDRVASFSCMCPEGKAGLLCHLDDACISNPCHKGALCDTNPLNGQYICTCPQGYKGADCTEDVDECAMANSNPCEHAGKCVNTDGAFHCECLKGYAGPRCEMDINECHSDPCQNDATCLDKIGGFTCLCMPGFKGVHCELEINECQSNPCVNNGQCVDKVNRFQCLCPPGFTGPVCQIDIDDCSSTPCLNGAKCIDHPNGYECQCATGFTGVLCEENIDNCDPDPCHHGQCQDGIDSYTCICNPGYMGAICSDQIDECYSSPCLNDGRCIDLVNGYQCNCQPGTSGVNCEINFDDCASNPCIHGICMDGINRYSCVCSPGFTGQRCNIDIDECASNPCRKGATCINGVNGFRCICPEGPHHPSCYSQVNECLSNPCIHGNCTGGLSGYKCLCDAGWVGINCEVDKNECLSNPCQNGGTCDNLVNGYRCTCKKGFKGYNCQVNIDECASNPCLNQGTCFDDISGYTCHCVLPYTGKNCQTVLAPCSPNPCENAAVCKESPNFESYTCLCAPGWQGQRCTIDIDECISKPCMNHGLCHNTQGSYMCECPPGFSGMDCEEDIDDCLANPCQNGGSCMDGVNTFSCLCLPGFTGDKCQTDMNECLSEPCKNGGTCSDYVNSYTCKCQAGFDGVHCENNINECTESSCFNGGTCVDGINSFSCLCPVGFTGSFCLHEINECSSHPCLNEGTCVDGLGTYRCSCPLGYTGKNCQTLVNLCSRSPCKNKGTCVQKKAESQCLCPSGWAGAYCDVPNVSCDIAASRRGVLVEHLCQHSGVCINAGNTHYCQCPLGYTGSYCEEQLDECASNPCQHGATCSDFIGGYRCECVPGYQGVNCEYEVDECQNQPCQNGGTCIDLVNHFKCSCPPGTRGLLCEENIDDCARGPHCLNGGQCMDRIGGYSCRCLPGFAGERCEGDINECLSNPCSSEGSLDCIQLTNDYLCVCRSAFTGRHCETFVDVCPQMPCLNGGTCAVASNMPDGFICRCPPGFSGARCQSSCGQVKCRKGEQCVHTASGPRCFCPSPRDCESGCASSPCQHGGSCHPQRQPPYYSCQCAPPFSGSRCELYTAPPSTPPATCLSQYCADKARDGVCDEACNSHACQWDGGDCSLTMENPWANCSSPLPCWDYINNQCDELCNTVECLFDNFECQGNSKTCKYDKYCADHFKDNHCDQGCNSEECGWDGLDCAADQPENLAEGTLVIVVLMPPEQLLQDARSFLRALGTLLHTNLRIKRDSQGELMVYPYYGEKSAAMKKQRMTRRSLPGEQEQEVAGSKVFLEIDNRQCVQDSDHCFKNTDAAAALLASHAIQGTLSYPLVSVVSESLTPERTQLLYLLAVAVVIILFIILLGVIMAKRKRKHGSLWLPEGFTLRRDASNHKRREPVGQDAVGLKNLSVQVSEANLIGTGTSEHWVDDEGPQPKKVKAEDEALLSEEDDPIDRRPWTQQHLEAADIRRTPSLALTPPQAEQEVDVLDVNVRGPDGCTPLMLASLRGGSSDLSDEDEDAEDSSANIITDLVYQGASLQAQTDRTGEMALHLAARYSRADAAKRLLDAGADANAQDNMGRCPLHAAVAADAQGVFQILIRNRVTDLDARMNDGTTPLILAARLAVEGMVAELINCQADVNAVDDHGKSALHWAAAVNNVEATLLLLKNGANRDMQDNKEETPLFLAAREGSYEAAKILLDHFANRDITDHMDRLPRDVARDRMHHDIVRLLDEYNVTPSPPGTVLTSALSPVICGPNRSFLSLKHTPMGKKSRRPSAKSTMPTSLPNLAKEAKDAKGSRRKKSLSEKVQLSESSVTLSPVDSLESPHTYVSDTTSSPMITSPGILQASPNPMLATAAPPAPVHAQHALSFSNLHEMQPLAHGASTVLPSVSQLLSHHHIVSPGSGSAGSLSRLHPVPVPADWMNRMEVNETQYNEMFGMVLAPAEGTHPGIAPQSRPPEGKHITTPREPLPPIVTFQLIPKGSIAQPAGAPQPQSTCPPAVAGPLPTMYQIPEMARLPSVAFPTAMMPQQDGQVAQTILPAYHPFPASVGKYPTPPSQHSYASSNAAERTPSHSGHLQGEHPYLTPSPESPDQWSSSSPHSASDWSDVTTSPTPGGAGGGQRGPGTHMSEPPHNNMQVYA
Pro-neuregulin-1, membrane-bound isoform (Homo sapiens), sequence (Q02297 whole entry, looked up, the tested form may be a part, canonical isoform): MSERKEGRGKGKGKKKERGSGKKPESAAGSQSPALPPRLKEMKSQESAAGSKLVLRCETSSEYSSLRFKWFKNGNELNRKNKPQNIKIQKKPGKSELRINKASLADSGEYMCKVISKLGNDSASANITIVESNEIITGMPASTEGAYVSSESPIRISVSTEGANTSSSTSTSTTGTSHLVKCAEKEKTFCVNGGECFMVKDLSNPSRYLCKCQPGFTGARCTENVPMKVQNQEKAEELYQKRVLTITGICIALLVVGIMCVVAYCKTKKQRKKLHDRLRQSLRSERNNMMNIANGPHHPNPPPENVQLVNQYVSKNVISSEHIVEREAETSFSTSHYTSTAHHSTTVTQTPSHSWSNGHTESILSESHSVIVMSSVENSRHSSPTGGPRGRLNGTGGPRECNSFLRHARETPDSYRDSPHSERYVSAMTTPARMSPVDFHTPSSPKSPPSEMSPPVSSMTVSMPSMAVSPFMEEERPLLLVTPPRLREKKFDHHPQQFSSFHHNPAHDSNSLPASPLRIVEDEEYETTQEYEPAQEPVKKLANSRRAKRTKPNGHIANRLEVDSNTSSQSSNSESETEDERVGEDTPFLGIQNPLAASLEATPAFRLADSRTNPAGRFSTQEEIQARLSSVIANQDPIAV
Torsin-1A-interacting protein 2 (Homo sapiens), sequence (Q8NFQ8 whole entry, looked up): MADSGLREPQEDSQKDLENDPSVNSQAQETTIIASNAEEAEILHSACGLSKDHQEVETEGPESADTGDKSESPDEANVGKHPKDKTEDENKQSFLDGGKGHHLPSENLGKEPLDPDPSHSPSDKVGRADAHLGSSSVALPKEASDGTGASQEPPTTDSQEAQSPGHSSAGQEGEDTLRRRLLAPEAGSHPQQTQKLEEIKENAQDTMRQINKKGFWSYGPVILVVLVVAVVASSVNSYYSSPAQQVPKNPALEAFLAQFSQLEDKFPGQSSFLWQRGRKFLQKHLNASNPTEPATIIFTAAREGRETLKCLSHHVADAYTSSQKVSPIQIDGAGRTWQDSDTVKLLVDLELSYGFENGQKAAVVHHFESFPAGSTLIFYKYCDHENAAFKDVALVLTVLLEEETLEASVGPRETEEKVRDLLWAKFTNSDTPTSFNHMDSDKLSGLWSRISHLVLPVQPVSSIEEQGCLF

Take `COc1cc(CO)cc(I)c1O[C@H]1C=C(C(=O)NCCO)C[C@@H](N(CCN2CCOCC2)C(=O)C2CCOC2)[C@@H]1O` (stereo not given in full): the composite z-score was -0.458 in experiment [1]; 0.158 in experiment [2]; -0.12 in experiment [3]; 0.501 in [4]; -0.0056 in [5]; -0.0813 in experiment [6]. Besides, the composite z-score in [7] was -0.479; in experiment [9], 0.0409; in experiment [10] it was 1.25; in experiment [11], 0.815; in experiment [15], -0.367; in experiment [17], -0.0636. For the same molecule, the values for the composite z-score in [18], in experiment [19] and in [20] were 0.407, 0.51 and -0.099, respectively. The z-score in [8] was -1.22 (inactive); in experiment [12], -0.263 (inactive); in experiment [13] it was -0.62 (inactive); in [14], -0.679 (inactive); in experiment [16], 2.36 (inactive).
With `C=CCOC(=O)[C@@H]1[C@H]2C(=O)O[C@H](c3ccccc3)[C@H](c3ccccc3)N2[C@H](c2ccc(OCCOC(=O)[C@@H]3C[C@@H]4C(=O)N5CCC[C@H]5C(=O)N4[C@@H]3c3ccc(O)cc3)cc2)[C@@]12C(=O)Nc1ccc(I)cc12`, the composite z-score in [1] is -0.354; in experiment [2] it was -0.0315; in experiment [3], -0.0958; in experiment [4], 0.235; in experiment [5], 0.666; in [6] it was 0.596. Also, the composite z-score in [7] is 1.19; in experiment [9], 0.965; in [10], -0.069; in experiment [11] it was 1.42; in experiment [15] it was 2.55; in experiment [17] it was -0.207. For the same molecule, the values for the composite z-score in experiment [18], in experiment [19] and in experiment [20] were 1.51, 0.565 and -0.242, respectively. Moreover, the z-score in experiment [8] was -0.804 (inactive); in experiment [12] it was -0.577 (inactive); in experiment [13] it was 0.687 (inactive); in experiment [14], 2.09 (inactive); in experiment [16], 1.75 (inactive).
Regarding `CC(=O)n1cc(C(O)C2C=CC3C(=O)N(C)C(=O)C3N2Nc2ccccc2)c2ccccc21` (stereo not given), the composite z-score in experiment [1] was found to be 0.508; in experiment [2] it was 0.287; in experiment [3], 0.0672; in experiment [4], 0.974; in [5] it was 1.58; in experiment [6] it was 1.78. For the same molecule, the composite z-score in experiment [7] was 1.27; in experiment [9], 0.951; in experiment [10], -0.0196; in experiment [11], 1.05; in [15], 3.18; in experiment [17], 0.347. The figures for the composite z-score in [18], in experiment [19] and in [20] were 0.606, 1.12 and -0.0644, respectively. Also, the z-score was 0.376 (inactive) in experiment [8]; -0.0186 (inactive) in experiment [12]; 1.4 (inactive) in experiment [13]; 1.05 (inactive) in experiment [14]; -0.77 (inactive) in experiment [16].
On to `C=CCC(OC(C)=O)[C@@H]1[C@@H](N(Cc2ccc(-c3cccc(C(F)(F)F)c3)o2)C(=O)c2ccc(-c3ccccc3)cc2)c2cc(OCCCO)ccc2N1C(=O)c1ccc(-c2ccccc2)cc1` (stereo not given in full), for which the composite z-score was 0.0961 in experiment [1]; -0.233 in experiment [2]; -0.0242 in experiment [3]; 0.232 in [4]; 0.242 in [5]; 0.0249 in experiment [6]. Further, the composite z-score in experiment [7] is -0.825; in experiment [9], 0.13; in experiment [10], -0.0994; in experiment [11], -0.432; in experiment [15] it was 1.03; in [17], 0.0869. For the same molecule, the results for the composite z-score in [18], in [19] and in [20] were -0.29, -0.147 and -0.15, respectively. Also, the z-score in [8] is -0.245 (inactive); in experiment [12] it was 0.308 (inactive); in [13], -0.0943 (inactive); in [14] it was 0.8 (inactive); in experiment [16], -0.801 (inactive).
For `O=C1NC(=O)C2C1C=CC(C(O)c1cccc3ccccc13)N2Nc1ccccn1` (stereo not given), the composite z-score is -0.0559 in [1]; 0.143 in [2]; -0.0281 in [3]; 0.357 in experiment [4]; 1.19 in experiment [5]; 0.961 in experiment [6]. The composite z-score is 0.39 in [7]; 0.125 in experiment [9]; -0.242 in [10]; 0.246 in [11]; 1.37 in experiment [15]; 0.127 in experiment [17]. Moreover, the composite z-score was -0.321 in [18], -0.198 in [19] and -0.0766 in experiment [20]. Besides, the z-score in [8] is 0.661 (inactive); in experiment [12], 0.143 (inactive); in experiment [13] it was 1.14 (inactive); in experiment [14], -0.207 (inactive); in [16], 0.213 (inactive).

The record behind these values is PubChem BioAssay.
